# Test results: PubChem BioAssay AID651871 (Sanford-Burnham Center for Chemical Genomics, 2012)
# “And” between values parts separate entries of the source, which are not always exact repeats. Identical values can stand only once.
# System: H9c2
# Test: cardiomyocyte survival under oxidative or metabolic stress – cell-based, panel, H9c2 and HL-1, ATP luminescence, set 2, SAR follow-up (AID 651871);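 also: cells exposed to stressor for 2 h before ATP readout; reference of the scale not given here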
# Conditions: H9c2/HL-1 cardiomyocytes, 2-deoxyglucose stress, with 2-deoxyglucose; run 11, at 79 µM (top of the series)
row,Structure (SMILES),activity (protection/inhibition)
1,CCOC(=O)c1cccc(NC(=O)CNC(=O)c2cc(-c3cc(OC)c(OC)c(OC)c3)nc3ccccc23)c1,112%
2,COc1ccc2c(c1OC)C(=O)N1c3ccccc3C(=O)N(Cc3cccc(Cl)c3Cl)C21 (stereo not drawn),89.7% and 82.5% and -2.54%
3,COc1ccc2nc(-c3cc(OC)c(OC)c(OC)c3)cc(C(=O)NCC(=O)Nc3ccc(C(C)=O)cc3)c2c1,68.6%
